Source: PubChem (National Center for Advancing Translational Sciences (NCATS))
Gal4-VP16 FLuc: inhibits Gal4-VP16 luciferase reporter, ROR gamma counter-screen | Drosophila S2 Gal4-VP16 UAS-luciferase, luminescence, 20 h | Potency, µM (titrated, usually from 53.6 µM), most hits filed as inhibitors | 310,000 compounds, 3.5% hits;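 also: Gal4-VP16 expression switched on by copper sulfate through the metallothionein promoter; nearly all actives have a fitted effect of over 50% in size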
TDP1 cell noCPT: qHTS for Inhibitors of human tyrosyl-DNA phosphodiesterase 1 (TDP1): qHTS in cells in absence of CPT; DT40 Tdp1-/- hTDP1 cells, no CPT, ATP luminescence, 48 h; Potency, µM (titrated, usually from 46.2 µM), usual class: inhibitors; 420,000 compounds, 15% hits; AID 686978, 2013; also: nearly all actives have a fitted effect of over 55% in size
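No-CPT arm: Tdp1-/-;hTDP1 DT40 cells (400/well) plus compounds, incubated ≥48 hr at 37 °C. Readout CellTiter-Glo luminescence.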
RORgamma inh: blocks mouse ROR gamma transcriptional activity. Drosophila S2 Gal4-RORgamma UAS-luciferase reporter, 20 h. Potency, µM (top dose mostly 53.6 µM), most hits filed as inhibitors. 310,000 compounds, 5.4% hits. P51450; also: nearly all actives have a fitted effect of over 60% in size
Target sequence (P51450 whole entry, looked up, the tested form may be a part): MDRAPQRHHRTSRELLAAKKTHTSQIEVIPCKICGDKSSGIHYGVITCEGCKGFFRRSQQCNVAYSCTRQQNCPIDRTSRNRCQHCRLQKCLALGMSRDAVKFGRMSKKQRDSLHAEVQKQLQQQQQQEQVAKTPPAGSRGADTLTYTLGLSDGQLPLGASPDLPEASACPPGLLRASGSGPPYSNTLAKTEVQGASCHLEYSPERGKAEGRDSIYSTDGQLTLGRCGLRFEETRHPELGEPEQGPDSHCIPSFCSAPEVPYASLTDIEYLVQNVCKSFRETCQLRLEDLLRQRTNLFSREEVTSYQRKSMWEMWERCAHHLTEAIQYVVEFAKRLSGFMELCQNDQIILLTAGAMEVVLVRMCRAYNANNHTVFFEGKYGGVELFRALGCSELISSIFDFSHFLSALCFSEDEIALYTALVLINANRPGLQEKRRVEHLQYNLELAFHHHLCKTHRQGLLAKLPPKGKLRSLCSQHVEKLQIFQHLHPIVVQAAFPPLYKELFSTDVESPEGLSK
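Read-out: Photinus luciferase luminescence; inhibitors lower reporter signal. Insect Schneider cells with Gal4-ROR gamma fusion under metallothionein promoter, UAS reporter; 700 uM final copper sulfate induction, 20 hr, ambient temperature.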
DT40 TDP1 CPT: growth inhibition of DT40 Tdp1-/-;hTDP1 cells with camptothecin (screen for TDP1 inhibitors); 420,000 compounds, 12% hits; AID 686979; chicken DT40 Tdp1-/-;hTDP1 cells + 20 nM CPT, ATP luminescence, 48 h; Potency, µM (doses to about 46.2 µM), most hits filed as inhibitors; also: nearly all actives have a fitted effect of over 55% in size
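Chicken DT40 Tdp1-/- cells stably complemented with human TDP1 were seeded at 400 cells/well in medium containing 20 nM camptothecin, exposed to pin-transferred compounds, and grown at 37 °C for at least 48 hr. Viability was read as ATP luminescence.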
TDP1 block: blocks human tyrosyl-DNA phosphodiesterase 1; recombinant TDP1, AlphaScreen DNA substrate cleavage; AID 485290; Potency, µM (highest dose often 130 µM), actives largely listed as inhibitors; Q9NUW8; 350,000 compounds, 0.28% hits; also: nearly all actives have a fitted effect of over 40% in size
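AlphaScreen read-out: signal falls as enzyme removes the 3' tyrosine-FITC from a 5'-biotinylated DNA oligo (15 nM, 5 min, RT). Enzyme was E. coli-made recombinant Tdp1 at 1 nM, exposed to compound for 15 min beforehand; beads 10 ug/ml, 10 min.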
A number is an active result; n = inactive; u = inconclusive; x = not tested or not shown; [ ] = remark or other dose. A selection: hits, their analogues and other compounds. The true share with any hit is near 19%. Calls follow the shape of the dose curve; as a rule, active = well fitted curve in the direction sought with a large enough effect; inconclusive = small, poorly fitted or top-dose-only effect, or another doubt; inactive = no such curve, though single readings can be large; an effect the other way counts as inactive or inconclusive.

SMILES	Gal4-VP16 FLuc	TDP1 cell noCPT	RORgamma inh	DT40 TDP1 CPT	TDP1 block
COc1cc(O)c(C(CC(=O)N2CCCC(C)C2)c2cc(OC)c(OC)c(OC)c2)c(OC)c1 (stereo not given)	n	n	n	n	n
OCCNc1nc(-c2ccccc2)c2ccccc2n1	n	u	n	u	n
C[C@@H]1OC(C2CCCCC2)N(C)[C@H]2C[C@H]3c4[nH]c5ccccc5c4CCN3C[C@@H]12 (stereo not given in full)	x	u	x	21µM	x
Cc1onc(-c2ccccc2)c1C(=O)OCCOc1ccc([N+](=O)[O-])cc1[N+](=O)[O-]	n	20.6µM	n	u	x
CCCCCCn1c(SCC(=O)Nc2cc(C)on2)nc2ccccc2c1=O	n[0.365 µM]	10µM	3.98µM	u	n
COc1ccc(NC(=S)N2CCN(C)CC2)cc1	x	n	x	n	x
CC(NC(=O)C12CC3CC(C1)CC(n1cncn1)(C3)C2)C12CC3CC(CC(C3)C1)C2 (stereo not given)	n	8.2µM	n	10.3µM	n
Cc1cc(C)c(C2=CSC3=NS(=O)(=O)CCN23)c(C)c1	n	n	n	n	n
COc1ccc(NC(=O)CS(=O)(=O)c2ccc(Br)cc2)cc1	n	n	n	n	x
O=C(NCc1ccccc1)C1CCC(CNS(=O)(=O)c2ccc(Br)s2)CC1 (stereo not given)	x	n	x	n	n
CN(C)S(=O)(=O)N1CCC(Oc2ccc(C(=O)N3C[C@@H]4CCC[C@H]3C4)cc2)CC1	x	u	x	16.4µM	x
CC1(C)CC(=O)C2=C(C1)N=C1c3ccccc3C(=O)C1C2c1ccc(Cl)cc1 (stereo not given)	n[0.365 µM]	u	n	u	n
O=S(=O)(c1ccccc1)c1nnn2c1nc(N1CCN(c3ccccc3)CC1)c1cc(Cl)ccc12	x	n	x	n	n
CCOCCCNC(=S)Nc1cc(OCC)c(NC(=O)c2ccco2)cc1OCC	n	n	7.9µM	n	n
O=C(COC(=O)c1nc(Cl)ccc1Cl)NCc1ccccc1	n	n	n	n	n
CN(CCCNC(=O)C1CCCN(S(=O)(=O)c2cnc[nH]2)C1)c1ccccc1 (stereo not given)	n	n	n	n	n
C/C(N)=C(/C#N)C(=O)COC(=O)C(c1ccccc1)c1ccccc1	n	n	n	u	x
O=C1CCCc2[nH]c3cccc(/C(=C/c4ccccc4)c4ccccc4)c3c21	n	18µM	n	u	x
CCOc1ncccc1C(=O)N1CCN(c2cccc(C)c2C)CC1	n	0.58µM	n	0.52µM	n
C=CCn1c(SCc2nc3ccccc3c(=O)[nH]2)nc2sc3c(c2c1=O)CCCC3	n	u	n	u	n
c1ccc(CN2CCC3(CC2)Nc2ccccc2CO3)cc1	n	n	n	n	n
COc1cc(NS(=O)(=O)c2ccc(C)cc2C)cc(OC)c1OC	u	6.5µM	u	6.5µM	n
O=C1c2ccccc2S(=O)(=O)c2cc(N3CCN(C(=O)c4ccccc4)CC3)ccc21	x	21µM	x	15µM	x
COc1cc2c3c(c1)-c1c(sn(-c4cc(OC)ccc4OC)c1=S)C(C)(C)N3C(=O)C2=O	n	n	u	n	n
CCc1ccc(/C=C2\SC(=S)N(CCCC(=O)Nc3ccccn3)C2=O)cc1	1.4µM	u	0.28µM	u	n
SMILES	Gal4-VP16 FLuc	TDP1 cell noCPT	RORgamma inh	DT40 TDP1 CPT	TDP1 block
O=C(O)C1CC(=O)N(c2ccc(OCc3ccccc3Cl)cc2)C1 (stereo not given)	u	n	14µM	n	n
CCOCCCNc1nc(C(F)(F)F)nc2c1nnn2Cc1ccccc1Cl	n	15µM	u	18µM	x
COc1ccc(Cl)cc1NC(=O)c1sc2nc3n(c(=O)c2c1C)CCC3	x	n	x	n	n
O=C(NC1=C(NC2CCS(=O)(=O)C2)C(=O)c2ccccc2C1=O)c1ccccc1 (stereo not given)	u	2.3µM	13µM	2.1µM	n
CC1(c2nnc(-c3ccc(Cl)cc3)o2)CC(c2ccc(Cl)cc2)=NO1 (stereo not given)	n	n	n	n	n
CCCOc1ccc(NC(=O)CC2C(=O)N(CC)C(=S)N2CCCN2CCN(Cc3ccccc3)CC2)cc1 (stereo not given)	u	15µM	u	15µM	n
O=C(Cn1ncc2ccccc21)N1CCN(c2cccc(C(F)(F)F)c2)CC1	n	u	n	u	n
Cc1onc(-c2ccccc2)c1C(=O)OCCOc1ccccc1F	n	u	u	u	x
Cc1cccc2c(C(=O)N3CCN(c4ccccc4)CC3)cc(-c3ccncc3)nc12	n	2.9µM	n	2.6µM	n
CCc1ccccc1N(CC(=O)N1CCN(c2ccc(F)cc2)CC1)S(C)(=O)=O	n	23µM	n	15µM	n
Oc1ccc(/C=N/Nc2nc(-c3cccnc3)nc3ccccc23)c(O)c1	11µM	4.1µM	u	23µM	n
COc1ccc2nc(N3CCN(C(=O)c4ccc5ncsc5c4)CC3)sc2c1	x	u	x	n	n
COc1ccccc1CNC(=O)C(C)NS(=O)(=O)c1ccc(Br)cc1 (stereo not given)	n	u	n	n	n
Cc1ccc(S(=O)(=O)c2cn(CC(=O)Nc3ccccc3)c3ccc(F)cc3c2=O)cc1	n	u	n	u	n
CN(C)S(=O)(=O)c1cccc(NC(=O)CSc2ncnc3ccccc23)c1	n	18µM	u	21µM	n
CCOc1ccccc1C(=O)Nc1cccc(-c2nc3ccccc3s2)c1	x	5.2µM	x	6.5µM	n
CCC(CC)C(=O)OCC(=O)NC12CC3CC(CC(C3)C1)C2	n	n	n	n	n
CCOc1ccc(-c2cn3ccccc3n2)cc1[N+](=O)[O-]	n	u	n	u	n
Cc1cccc(NC(=S)NC2CCCC2)n1	2.8µM	u	0.35µM	u	n
CCN(C1CCCCC1)S(=O)(=O)c1ccc(S(=O)(=O)NCc2ccncc2)cc1	18µM	9.2µM	n	7.3µM	n
COC(=O)c1c(NC(=S)NN2CCN(C)CC2)sc2c1CCC(C)C2 (stereo not given)	5µM	u	2µM	u	n
Cc1cccc(C)c1Nc1c(-c2ccccn2)nc2ccc(Cl)cn12	x	u	x	n	n
COCCNC(=S)N/N=C(\C)c1cc2ccccc2o1	4.47µM	18.4µM	5.01µM	u	n
CCN(CC)C(=O)CC(c1cc(OC)c(OC)c(OC)c1)c1c(OC)cc(OC)c2ccc(=O)oc12 (stereo not given)	n	n	n	u	n
CSc1nc(=O)n(-c2ccccc2)c(C)c1C(C)=O	n	n	n	n	n
COc1ccc(-c2cc(C(F)(F)F)nc(S(=O)(=O)CCCC(=O)Nc3ccccc3C(F)(F)F)n2)cc1OC	x	2.1µM	x	1.2µM	n
